The text below walks through data of ChEMBL document CHEMBL2218924, “A broad activity screen in support of a chemogenomic map for kinase signalling research and drug discovery” (Biochem J, 2013).

For test [1], the target named is Vascular endothelial growth factor receptor 3 (Homo sapiens) (UniProt P35916). To be noted: at 10 µM.
The target of test [2] is Macrophage colony-stimulating factor 1 receptor (Homo sapiens) (UniProt P07333). The following applies: at 1 µM.
The target is the same in test [3]. The following applies: at 10 µM.
The target of test [4] is Tyrosine-protein kinase Fyn (Homo sapiens) (UniProt P06241). To be noted: at 1 µM.
Sequence of Tyrosine-protein kinase Fyn (Homo sapiens) (P06241 2-537 limits assumed): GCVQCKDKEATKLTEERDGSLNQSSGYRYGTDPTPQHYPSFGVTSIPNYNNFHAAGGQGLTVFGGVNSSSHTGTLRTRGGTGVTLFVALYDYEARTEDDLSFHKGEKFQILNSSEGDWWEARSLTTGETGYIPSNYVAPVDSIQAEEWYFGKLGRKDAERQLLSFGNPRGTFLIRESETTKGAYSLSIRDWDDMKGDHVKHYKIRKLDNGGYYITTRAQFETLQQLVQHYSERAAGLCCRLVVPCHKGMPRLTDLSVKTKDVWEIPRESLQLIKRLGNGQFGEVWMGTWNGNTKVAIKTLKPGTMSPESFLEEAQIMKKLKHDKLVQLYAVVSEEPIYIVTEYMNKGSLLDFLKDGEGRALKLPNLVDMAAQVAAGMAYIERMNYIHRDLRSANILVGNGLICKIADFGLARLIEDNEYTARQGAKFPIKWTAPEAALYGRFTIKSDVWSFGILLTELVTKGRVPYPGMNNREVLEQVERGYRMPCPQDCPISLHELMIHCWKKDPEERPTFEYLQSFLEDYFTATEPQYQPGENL
Test [5] has the same target. To be noted: at 10 µM.
Test [6] concerns the target T1, Mitogen-activated protein kinase kinase kinase kinase 2 (Homo sapiens) (UniProt Q12851).
T1 sequence (whole entry): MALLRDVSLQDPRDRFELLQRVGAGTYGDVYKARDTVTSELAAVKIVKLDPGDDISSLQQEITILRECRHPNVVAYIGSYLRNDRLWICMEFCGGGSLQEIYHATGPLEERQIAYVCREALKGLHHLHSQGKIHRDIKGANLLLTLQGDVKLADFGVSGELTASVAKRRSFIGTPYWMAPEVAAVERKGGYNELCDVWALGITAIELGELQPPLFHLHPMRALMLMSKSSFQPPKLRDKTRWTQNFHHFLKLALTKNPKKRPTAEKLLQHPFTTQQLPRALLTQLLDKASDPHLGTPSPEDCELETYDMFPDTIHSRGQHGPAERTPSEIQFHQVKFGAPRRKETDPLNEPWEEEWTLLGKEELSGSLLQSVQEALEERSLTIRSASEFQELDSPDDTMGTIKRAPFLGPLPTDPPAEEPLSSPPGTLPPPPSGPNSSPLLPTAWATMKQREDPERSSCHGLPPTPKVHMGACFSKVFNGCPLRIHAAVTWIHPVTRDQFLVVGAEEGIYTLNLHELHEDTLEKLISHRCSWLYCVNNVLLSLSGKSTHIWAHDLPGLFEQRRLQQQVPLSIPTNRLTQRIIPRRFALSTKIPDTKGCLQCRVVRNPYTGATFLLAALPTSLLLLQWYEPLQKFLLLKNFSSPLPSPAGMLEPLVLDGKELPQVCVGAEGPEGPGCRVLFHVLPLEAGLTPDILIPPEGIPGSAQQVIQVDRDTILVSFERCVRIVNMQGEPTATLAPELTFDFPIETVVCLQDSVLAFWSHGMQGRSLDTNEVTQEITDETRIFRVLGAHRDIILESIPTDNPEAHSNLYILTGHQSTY
The following applies: at 1 µM.

Test [7] concerns the target T1, Mitogen-activated protein kinase kinase kinase kinase 2 (Homo sapiens). To be noted: at 10 µM.
Test [8] addresses G protein-coupled receptor kinase 5 (Homo sapiens) (UniProt P34947). To be noted: at 10 µM.
The target of test [9] is G protein-coupled receptor kinase 6 (Homo sapiens) (UniProt P43250). To be noted: at 10 µM.
In test [10] the target is T2, Rhodopsin kinase GRK7 (Homo sapiens) (UniProt Q8WTQ7).
T2 sequence (whole entry): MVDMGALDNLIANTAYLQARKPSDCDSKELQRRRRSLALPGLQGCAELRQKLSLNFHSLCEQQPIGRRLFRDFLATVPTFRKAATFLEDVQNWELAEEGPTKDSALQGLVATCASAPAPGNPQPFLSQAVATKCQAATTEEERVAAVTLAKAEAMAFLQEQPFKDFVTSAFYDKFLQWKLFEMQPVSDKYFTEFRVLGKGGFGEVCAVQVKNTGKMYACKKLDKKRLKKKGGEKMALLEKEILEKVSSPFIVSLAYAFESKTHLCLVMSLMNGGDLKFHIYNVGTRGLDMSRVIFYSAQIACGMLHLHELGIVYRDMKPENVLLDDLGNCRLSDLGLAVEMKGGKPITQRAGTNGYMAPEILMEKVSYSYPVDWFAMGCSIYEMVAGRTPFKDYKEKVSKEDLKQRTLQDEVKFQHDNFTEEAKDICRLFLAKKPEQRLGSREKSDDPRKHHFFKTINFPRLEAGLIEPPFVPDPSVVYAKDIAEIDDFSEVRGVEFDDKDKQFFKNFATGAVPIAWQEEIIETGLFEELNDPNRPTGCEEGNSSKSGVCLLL
The following applies: at 1 µM.

The target in test [11] is T2, Rhodopsin kinase GRK7 (Homo sapiens). The following applies: at 10 µM.
Test [12] deals with Glycogen synthase kinase-3 alpha (Homo sapiens) (UniProt P49840). To be noted: at 1 µM.
The target is the same in test [13]. To be noted: at 10 µM.
Test [14] has as its target Glycogen synthase kinase-3 beta (Homo sapiens) (UniProt P49841). The following applies: at 1 µM.
Test [15] has the same target. The following applies: at 10 µM.
Test [16] deals with Homeodomain-interacting protein kinase 1 (Homo sapiens) (UniProt Q86Z02). To be noted: at 1 µM.
Sequence of Homeodomain-interacting protein kinase 1 (Homo sapiens) (Q86Z02 whole entry, looked up): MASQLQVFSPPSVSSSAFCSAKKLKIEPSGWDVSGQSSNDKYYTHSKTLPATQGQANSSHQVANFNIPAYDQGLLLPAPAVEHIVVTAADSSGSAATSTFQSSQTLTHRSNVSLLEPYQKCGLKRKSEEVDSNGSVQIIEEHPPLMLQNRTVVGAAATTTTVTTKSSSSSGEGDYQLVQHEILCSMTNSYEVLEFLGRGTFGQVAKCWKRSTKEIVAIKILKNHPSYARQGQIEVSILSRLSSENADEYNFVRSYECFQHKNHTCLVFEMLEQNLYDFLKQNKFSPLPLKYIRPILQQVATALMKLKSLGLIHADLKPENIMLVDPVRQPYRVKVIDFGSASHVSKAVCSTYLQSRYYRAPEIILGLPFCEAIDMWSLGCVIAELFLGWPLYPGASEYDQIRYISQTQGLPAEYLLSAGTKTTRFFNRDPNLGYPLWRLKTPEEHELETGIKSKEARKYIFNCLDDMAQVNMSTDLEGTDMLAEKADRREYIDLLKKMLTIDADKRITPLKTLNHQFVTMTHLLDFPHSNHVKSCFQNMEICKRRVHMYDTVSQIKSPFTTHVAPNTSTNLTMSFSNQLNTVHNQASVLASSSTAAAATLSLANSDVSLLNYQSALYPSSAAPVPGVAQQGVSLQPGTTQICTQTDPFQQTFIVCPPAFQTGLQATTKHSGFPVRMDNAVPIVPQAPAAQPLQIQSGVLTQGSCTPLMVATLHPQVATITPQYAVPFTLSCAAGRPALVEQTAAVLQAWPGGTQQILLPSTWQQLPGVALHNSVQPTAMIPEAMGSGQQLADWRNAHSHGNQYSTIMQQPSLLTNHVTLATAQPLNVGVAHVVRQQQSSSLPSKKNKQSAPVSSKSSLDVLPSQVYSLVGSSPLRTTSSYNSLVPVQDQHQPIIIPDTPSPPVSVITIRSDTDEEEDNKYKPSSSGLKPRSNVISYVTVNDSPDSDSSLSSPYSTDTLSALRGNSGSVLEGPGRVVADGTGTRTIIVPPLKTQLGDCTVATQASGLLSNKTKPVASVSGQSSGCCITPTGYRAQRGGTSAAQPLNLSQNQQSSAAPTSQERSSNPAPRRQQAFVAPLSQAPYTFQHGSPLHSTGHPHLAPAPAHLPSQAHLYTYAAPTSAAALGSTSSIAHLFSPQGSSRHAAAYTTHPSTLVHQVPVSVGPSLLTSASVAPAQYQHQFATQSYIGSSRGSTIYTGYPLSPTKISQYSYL
The target is the same in test [17]. The following applies: at 10 µM.
The target of test [18] is Homeodomain-interacting protein kinase 2 (Homo sapiens) (UniProt Q9H2X6). To be noted: at 1 µM.
Sequence of Homeodomain-interacting protein kinase 2 (Homo sapiens) (Q9H2X6 whole entry, looked up): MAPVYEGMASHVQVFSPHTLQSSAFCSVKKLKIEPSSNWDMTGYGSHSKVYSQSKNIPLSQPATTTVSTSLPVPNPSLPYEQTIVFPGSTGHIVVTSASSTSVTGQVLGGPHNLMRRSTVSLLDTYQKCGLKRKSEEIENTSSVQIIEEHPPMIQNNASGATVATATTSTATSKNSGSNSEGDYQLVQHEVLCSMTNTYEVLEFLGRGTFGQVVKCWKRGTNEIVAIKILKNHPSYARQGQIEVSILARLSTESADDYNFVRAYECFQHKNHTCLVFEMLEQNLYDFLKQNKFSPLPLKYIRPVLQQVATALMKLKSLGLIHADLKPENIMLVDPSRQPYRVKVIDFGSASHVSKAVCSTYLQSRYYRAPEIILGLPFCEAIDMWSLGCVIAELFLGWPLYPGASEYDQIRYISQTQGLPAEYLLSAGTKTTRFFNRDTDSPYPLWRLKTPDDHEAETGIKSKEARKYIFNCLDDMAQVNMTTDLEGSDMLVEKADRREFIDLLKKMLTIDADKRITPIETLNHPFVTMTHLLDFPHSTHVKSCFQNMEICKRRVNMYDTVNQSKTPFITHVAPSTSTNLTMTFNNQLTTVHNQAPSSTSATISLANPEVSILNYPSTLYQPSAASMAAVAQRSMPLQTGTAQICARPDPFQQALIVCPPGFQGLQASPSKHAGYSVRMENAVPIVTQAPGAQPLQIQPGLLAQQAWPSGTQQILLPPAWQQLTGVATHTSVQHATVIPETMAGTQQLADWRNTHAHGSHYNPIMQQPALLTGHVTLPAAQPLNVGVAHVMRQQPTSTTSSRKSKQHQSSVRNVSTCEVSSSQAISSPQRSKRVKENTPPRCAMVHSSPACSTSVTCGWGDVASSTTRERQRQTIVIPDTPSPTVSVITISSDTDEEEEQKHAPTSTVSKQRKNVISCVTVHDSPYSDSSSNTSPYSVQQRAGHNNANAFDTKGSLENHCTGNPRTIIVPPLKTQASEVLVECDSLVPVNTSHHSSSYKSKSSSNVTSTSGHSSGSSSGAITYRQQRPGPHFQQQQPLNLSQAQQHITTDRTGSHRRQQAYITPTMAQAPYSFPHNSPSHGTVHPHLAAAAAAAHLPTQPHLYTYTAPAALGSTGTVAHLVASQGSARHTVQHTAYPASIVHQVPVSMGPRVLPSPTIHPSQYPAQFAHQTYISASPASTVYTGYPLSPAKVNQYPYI
For test [19] the target is unchanged. To be noted: at 10 µM.
Test [20] has as its target Homeodomain-interacting protein kinase 3 (Homo sapiens) (UniProt Q9H422). The following applies: at 1 µM.

Sequence of G protein-coupled receptor kinase 5 (Homo sapiens) (P34947 whole entry, looked up): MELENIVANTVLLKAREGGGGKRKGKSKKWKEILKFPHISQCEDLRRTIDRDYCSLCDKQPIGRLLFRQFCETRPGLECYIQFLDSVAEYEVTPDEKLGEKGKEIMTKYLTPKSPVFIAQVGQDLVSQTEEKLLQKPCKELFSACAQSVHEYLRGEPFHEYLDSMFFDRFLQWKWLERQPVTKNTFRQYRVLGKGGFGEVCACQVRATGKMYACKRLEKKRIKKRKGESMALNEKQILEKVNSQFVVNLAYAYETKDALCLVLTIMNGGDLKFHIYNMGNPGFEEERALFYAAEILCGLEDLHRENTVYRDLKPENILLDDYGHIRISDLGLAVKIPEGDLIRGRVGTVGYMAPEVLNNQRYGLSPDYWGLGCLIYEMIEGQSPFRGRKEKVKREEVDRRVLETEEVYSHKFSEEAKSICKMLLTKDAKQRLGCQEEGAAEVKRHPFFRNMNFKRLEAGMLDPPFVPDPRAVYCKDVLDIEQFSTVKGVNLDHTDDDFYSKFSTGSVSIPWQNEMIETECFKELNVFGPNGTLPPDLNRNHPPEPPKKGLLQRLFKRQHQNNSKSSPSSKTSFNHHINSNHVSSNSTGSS
Sequence of Macrophage colony-stimulating factor 1 receptor (Homo sapiens) (P07333 whole entry): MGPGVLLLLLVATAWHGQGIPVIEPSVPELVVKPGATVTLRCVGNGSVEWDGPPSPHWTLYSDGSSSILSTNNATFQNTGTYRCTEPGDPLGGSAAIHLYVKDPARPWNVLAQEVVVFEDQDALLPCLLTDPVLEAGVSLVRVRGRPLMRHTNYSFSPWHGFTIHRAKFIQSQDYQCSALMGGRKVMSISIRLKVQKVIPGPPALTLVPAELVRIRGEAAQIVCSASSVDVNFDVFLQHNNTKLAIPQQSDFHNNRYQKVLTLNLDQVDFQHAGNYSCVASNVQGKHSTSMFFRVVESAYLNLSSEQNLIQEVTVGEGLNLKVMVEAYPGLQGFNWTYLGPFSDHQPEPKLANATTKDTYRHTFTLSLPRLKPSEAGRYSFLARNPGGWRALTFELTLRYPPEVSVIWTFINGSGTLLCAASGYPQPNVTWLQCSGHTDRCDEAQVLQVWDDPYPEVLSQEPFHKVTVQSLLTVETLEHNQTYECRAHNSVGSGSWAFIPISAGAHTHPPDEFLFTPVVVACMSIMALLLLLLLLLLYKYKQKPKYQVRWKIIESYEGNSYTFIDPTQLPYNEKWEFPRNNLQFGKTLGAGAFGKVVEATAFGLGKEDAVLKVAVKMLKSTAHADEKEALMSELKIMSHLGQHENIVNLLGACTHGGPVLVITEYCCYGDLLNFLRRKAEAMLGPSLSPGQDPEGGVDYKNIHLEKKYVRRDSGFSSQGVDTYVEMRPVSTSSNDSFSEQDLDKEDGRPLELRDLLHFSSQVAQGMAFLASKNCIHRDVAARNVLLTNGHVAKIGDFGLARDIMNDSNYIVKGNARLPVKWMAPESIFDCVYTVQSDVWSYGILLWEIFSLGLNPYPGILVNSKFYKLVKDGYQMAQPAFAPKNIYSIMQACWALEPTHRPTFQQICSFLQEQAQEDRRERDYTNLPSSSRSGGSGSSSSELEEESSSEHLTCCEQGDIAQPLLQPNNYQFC
Sequence of Glycogen synthase kinase-3 beta (Homo sapiens) (P49841 whole entry, looked up): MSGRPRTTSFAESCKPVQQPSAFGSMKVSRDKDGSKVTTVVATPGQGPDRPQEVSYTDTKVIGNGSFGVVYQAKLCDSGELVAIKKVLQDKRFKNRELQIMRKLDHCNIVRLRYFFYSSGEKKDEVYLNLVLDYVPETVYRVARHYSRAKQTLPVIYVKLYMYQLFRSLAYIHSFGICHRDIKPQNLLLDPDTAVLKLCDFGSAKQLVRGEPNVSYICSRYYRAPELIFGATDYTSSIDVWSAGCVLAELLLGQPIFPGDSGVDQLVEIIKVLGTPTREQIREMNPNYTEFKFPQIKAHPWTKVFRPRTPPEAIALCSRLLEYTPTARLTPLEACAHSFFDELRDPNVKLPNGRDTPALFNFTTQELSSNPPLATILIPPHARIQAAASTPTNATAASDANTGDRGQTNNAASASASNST

Turning to `Cc1cc2ncc(-c3ccccc3)nc2cc1C`, the residual activity worked out at 26% in test [1]; 36% in test [2]; 6% in test [3]; 98% in test [4]; 27% in test [5]; 98% in test [6]. Also, the residual activity turned out to be 90% in test [7]; 102% in test [8]; 101% in test [9]; 102% in [10]; 94% in test [11]; 104% in test [12]. Also, the residual activity in test [13] was 130%; in test [14] it was 88%; in test [15] it was 106%; in test [16], 94%; in [17] it was 102%; in test [18] it was 102%. Moreover, the residual activity is 97% in test [19] and 105% in test [20].
In the case of `O=C(Nc1cccc(Nc2nccc(Nc3cccc(C(F)(F)F)c3)n2)c1)C1CC1`, the residual activity was 6% in test [1]; 14% in [2]; 2% in [3]; 47% in test [4]; 7% in [5]; 97% in test [6]. Further, the residual activity in test [7] was determined as 32%; in [8], 102%; in test [9], 94%; in test [10], 104%; in [11], 88%; in [12] it was 94%. Also, the residual activity in test [13] worked out at 67%; in test [14], 79%; in test [15] it was 104%; in test [16] it was 96%; in [17], 102%; in test [18], 93%. Further, the residual activity in test [19] turned out to be 89%; in test [20] it was 103%.
For `O=C(O)c1ccc2c3c1cccc3c(=O)n1c3ccccc3nc21`, the residual activity in test [1] came to 43%; in test [2], 102%; in test [3], 75%; in test [4] it was 80%; in [5], 59%; in test [6], 38%. For the same compound, the residual activity came to 21% in test [7]; 70% in [8]; 91% in test [9]; 102% in [10]; 80% in test [11]; 98% in [12]. The residual activity in [13] came to 35%; in test [14], 98%; in test [15], 41%; in test [16] it was 104%; in test [17] it was 69%; in test [18], 70%. Moreover, the residual activity in test [19] turned out to be 24%; in [20] it was 101%.
Consider `CC(=O)O/N=C1\C(=C2\C(=O)Nc3cc(Br)ccc32)Nc2ccccc21`, for which the residual activity in test [1] is 1%; in test [2] it was 33%; in test [3] it was 16%; in [4], 1%; in test [5], 0%; in test [6], 67%. The residual activity in test [7] was 23%; in test [8], 94%; in [9], 88%; in test [10], 106%; in [11], 87%; in test [12], 4%. The residual activity in test [13] came out at 0%; in test [14], 14%; in test [15], 2%; in [16], 95%; in test [17], 85%; in test [18], 84%. Moreover, the results for the residual activity in [19] and in test [20] were 43% and 93%, respectively.
For the compound `CCC(=O)Nc1ccc2ncnc(Nc3cccc(Br)c3)c2c1`, the residual activity is 65% in [1]; 94% in test [2]; 61% in test [3]; 85% in test [4]; 67% in test [5]; 77% in test [6]. Further, the residual activity worked out at 69% in test [7]; 93% in test [8]; 83% in test [9]; 96% in [10]; 86% in [11]; 125% in test [12]. Further, the residual activity in test [13] amounted to 142%; in test [14], 108%; in [15] it was 96%; in test [16], 98%; in [17], 105%; in [18] it was 104%. For the same compound, the residual activity in [19] came to 103%; in [20], 92%.
Consider `Cc1ccc(S(=O)(=O)/C=C/C#N)cc1`, for which the residual activity is 89% in [1]; 84% in test [2]; 89% in test [3]; 88% in test [4]; 100% in test [5]; 90% in test [6]. For the same compound, the residual activity in test [7] was 89%; in test [8], 101%; in test [9], 94%; in [10] it was 95%; in test [11] it was 90%; in test [12] it was 115%. The residual activity is 102% in test [13]; 117% in [14]; 121% in test [15]; 104% in test [16]; 90% in test [17]; 101% in test [18]. For the same compound, the values for the residual activity in test [19] and in test [20] were 96% and 103%, respectively.
Turning to `O=C(Nc1cccc(Nc2cc(Nc3cccc(C(F)(F)F)c3)ncn2)c1)C1CC1`, the residual activity came to 61% in [1]; 71% in test [2]; 37% in test [3]; 92% in test [4]; 36% in [5]; 100% in [6]. The residual activity in test [7] came out at 70%; in [8], 100%; in test [9], 97%; in test [10], 102%; in [11], 92%; in test [12], 107%. The residual activity in [13] turned out to be 102%; in [14] it was 89%; in test [15] it was 89%; in [16], 104%; in [17] it was 98%; in test [18], 110%. Further, the residual activity in [19] came to 98%; in [20], 99%.
